# From the supplement of paper PMC3545927
# The other results are listed elsewhere or left out. No count for the full screen is at hand.
# Biological target: furin, P09958
# Assay: furin cleavage Z-score vs untreated control; higher = more cleavage, active = 3.5 or more, inactive = 1 or less, 8 variable residues between constant flanks
# How it was run: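 Abundance of DNA freed from bead-bound 8-mer peptide–cDNA fusions by purified furin was measured as sequencing read counts after PCR adapter tagging. Cutting ran 7.5, 15 or 30 min in 0.01 ml of 50 mM HEPES pH 7.5 with CaCl2 and NaCl at 1:10 enzyme:substrate. The cleavage Z-score expresses these log counts against furin-free reactions after lowess adjustment and median absolute deviation scaling.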
# Chain of furin, P09958 (P09958 whole entry): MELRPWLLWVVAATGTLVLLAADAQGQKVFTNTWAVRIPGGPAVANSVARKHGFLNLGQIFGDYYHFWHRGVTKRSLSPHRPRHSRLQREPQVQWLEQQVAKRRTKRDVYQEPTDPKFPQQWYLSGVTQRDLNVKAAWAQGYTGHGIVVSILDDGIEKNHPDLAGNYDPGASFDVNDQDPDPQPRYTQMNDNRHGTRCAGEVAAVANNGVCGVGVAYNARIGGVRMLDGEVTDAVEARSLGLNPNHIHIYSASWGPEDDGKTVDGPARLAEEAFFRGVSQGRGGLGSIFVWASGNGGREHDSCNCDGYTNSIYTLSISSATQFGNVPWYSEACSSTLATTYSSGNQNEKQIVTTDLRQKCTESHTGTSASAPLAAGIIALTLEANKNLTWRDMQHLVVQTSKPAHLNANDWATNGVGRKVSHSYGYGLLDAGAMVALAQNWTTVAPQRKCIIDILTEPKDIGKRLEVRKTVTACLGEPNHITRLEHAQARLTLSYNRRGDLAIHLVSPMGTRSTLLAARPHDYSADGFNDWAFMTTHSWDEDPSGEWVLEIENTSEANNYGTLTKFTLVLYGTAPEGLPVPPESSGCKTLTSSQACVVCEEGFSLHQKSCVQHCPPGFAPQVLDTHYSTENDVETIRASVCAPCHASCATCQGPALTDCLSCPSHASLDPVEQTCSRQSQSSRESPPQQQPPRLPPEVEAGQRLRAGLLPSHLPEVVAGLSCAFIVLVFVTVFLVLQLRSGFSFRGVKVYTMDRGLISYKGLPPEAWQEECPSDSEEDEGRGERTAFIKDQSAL
Sequence,furin cleavage Z-score (7.5 min),furin cleavage Z-score (15 min),furin cleavage Z-score (30 min)
CAPRWIWFCLAGNASASA [HC1655],2.54,0.216 (inactive),2.32
CADYEPPVVHAGNASASA [HC1313],-0.331 (inactive),-1.03 (inactive),0.818 (inactive)
CAKKSRAERKAGNASASA [FS-676],-0.262 (inactive),-0.389 (inactive),0.536 (inactive)
CAKKSRKSRPAGNASASA [FS-43],-1.56 (inactive),-0.706 (inactive),-1.33 (inactive)
CAKKSRSGRHAGNASASA [FS-1635],1.49,3.83 (active),4.08 (active)
CARKKRSGRHAGNASASA [FS-2968],8.42 (active),11.9 (active),8.64 (active)
CARKKRVHFHAGNASASA [FS-2271],-0.215 (inactive),-0.15 (inactive),0.343 (inactive)
CAYGMWPLLLAGNASASA [HC556],1.73,0.0218 (inactive),-0.323 (inactive)
CATTPCSGHWAGNASASA [HC1915],-0.316 (inactive),1.87,0.16 (inactive)
CAAHGIDPNIAGNASASA [HC796],-0.768 (inactive),-0.681 (inactive),0.0731 (inactive)
CATTPCDGSWAGNASASA [HC72],0.037 (inactive),1.11,0.507 (inactive)
CAMEECSLHLAGNASASA [HC1725],-0.0304 (inactive),0.668 (inactive),0.792 (inactive)
CAREGRSKALAGNASASA [FS-2911],0.205 (inactive),2.53,0.493 (inactive)
CARYGRFLQPAGNASASA [FS-3134],0.584 (inactive),1.53,0.786 (inactive)
CAKRSHLKRDAGNASASA [FS-680],6.24 (active),7.72 (active),6.62 (active)
CAKQLRLKRDAGNASASA [FS-814],15 (active),13.5 (active),10.4 (active)
CARYGRCKRDAGNASASA [FS-715],15.2 (active),15.5 (active),11.9 (active)
CAREGRLKRDAGNASASA [FS-1256],11.7 (active),13 (active),11 (active)
CASGPCSAHLAGNASASA [HC2496],-0.802 (inactive),0.24 (inactive),0.168 (inactive)
CAADAVDGAGAGNASASA [CS10],0.632 (inactive),-1.19 (inactive),1.15
CALNNTRPPLAGNASASA [HC430],2.07,0.471 (inactive),1.95
CACGSSDLYLAGNASASA [HC723],-2.29 (inactive),-1.54 (inactive),-0.552 (inactive)

Sequence,furin cleavage Z-score (7.5 min),furin cleavage Z-score (15 min),furin cleavage Z-score (30 min)
CATTPCSVSWAGNASASA [HC1890],-0.725 (inactive),-1.82 (inactive),-0.963 (inactive)
CAQVGDFHYVAGNASASA [HC1208],-1.01 (inactive),0.348 (inactive),-0.0115 (inactive)
CAKQHRLKRYAGNASASA [FS-1349],11.1 (active),11.6 (active),10 (active)
CAGPIRLKRDAGNASASA [FS-593],15 (active),15.3 (active),10.9 (active)
CARVERFKRDAGNASASA [FS-1567],12.4 (active),11.1 (active),8.4 (active)
CALPGNPAIAAGNASASA [HC1051],0.0659 (inactive),-0.342 (inactive),-0.64 (inactive)
CACGPVYCFTAGNASASA [HC412],0.624 (inactive),0.0869 (inactive),-0.506 (inactive)
CAHPLRKRRKAGNASASA [FS-131],8.81 (active),9.6 (active),7.46 (active)
CARKRRKRKKAGNASASA [FS-858],0.153 (inactive),0.772 (inactive),1.09
CAPPLVETWKAGNASASA [HC1308],2.31,0.789 (inactive),-0.408 (inactive)
CAVKSRKRRKAGNASASA [FS-149],11 (active),11.7 (active),8.76 (active)
CASTPCSAHIAGNASASA [HC2564],-0.152 (inactive),-1.03 (inactive),-0.677 (inactive)
CALWWLQYFLAGNASASA [HC582],-0.496 (inactive),-0.768 (inactive),-1.19 (inactive)
CAEVVDSTWVAGNASASA [HC132],-0.25 (inactive),1.14,-1.05 (inactive)
CATTPDSGSWAGNASASA [HC52],-0.899 (inactive),-0.656 (inactive),-0.757 (inactive)
CASTPCSARLAGNASASA [HC2553],0.576 (inactive),0.581 (inactive),-0.498 (inactive)
CAVLEESKRLAGNASASA [FS-1429],-0.217 (inactive),-1.55 (inactive),-0.503 (inactive)
CASTPCSKHLAGNASASA [HC2534],1,-1.62 (inactive),0.302 (inactive)
CASTPRSKRLAGNASASA [FS-1091],3.77 (active),6.77 (active),5.46 (active)
CATTYRSKRLAGNASASA [FS-886],8.78 (active),10.5 (active),9.12 (active)
CAHTWREKRLAGNASASA [FS-31],1.05,0.418 (inactive),0.0913 (inactive)
